The record followed here is PubChem BioAssay (NCATS).

The target in test [1] is Cellular tumor antigen p53 (Homo sapiens) (UniProt P04637). Briefly: Primary qHTS for small molecule compounds that upregulate eGFP-tagged delta133p53alpha (in N-terminal) cells. (AID 2060322).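 For activation: cells pre-induced with doxycycline then dosed without doxycycline; series mostly up to about 56 µM; 0% = DMSO vehicle and 100% = reference activator.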 Note: nearly all actives have a fitted effect of over 75% in size. Note: potency is the fitted concentration of half-maximal effect. The conditions noted are these: NCI-H358 eGFP-delta133p53alpha fluorescence, 24 h; activation: hits give high values. In short, it runs like this:
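NCI-H358 cells pre-induced 24 h with 10 ng/ml doxycycline for eGFP-delta133p53alpha, plated dox-free and exposed 24 h at 37C to titrated compounds. Fixed, Hoechst-stained; gated GFP peak intensity by laser scanning cytometry, normalized to DMSO (0%) and 57.5 uM 5-azacytidine (100%).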
(qHTS replaces the single test concentration by a dilution series.)

In test [2] the target is Aldehyde dehydrogenase, mitochondrial (Homo sapiens) (UniProt P05091). Put plainly: qHTS for Inhibitors of the Aldehyde Dehydrogenase Family (ALDH2) Primary screen (AID 2061308).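 Note: plate controls were vehicle for no effect and reference inhibitor for full effect; nearly all actives have a fitted effect of over 55% in size.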
Test [3] addresses Retinaldehyde dehydrogenase 3 (Homo sapiens) (UniProt P47895). Put plainly: qHTS for Inhibitors of the Aldehyde Dehydrogenase Family (ALDH1A3) Primary screen (AID 2061315).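 Note: plate controls were DMSO vehicle for no effect and reference inhibitor for full effect.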

Results filed as inconclusive are left out. Values without a mark were called inactive. The source made the active and inactive calls. Calls come from the whole dose curve; as a rule, active = well fitted curve in the direction sought with a large enough effect; inconclusive = small, poorly fitted or top-dose-only effect, or another doubt; inactive = no such curve, though single readings can be large; an effect the other way counts as inactive or inconclusive.

Sequence of Cellular tumor antigen p53 (Homo sapiens) (P04637 whole entry, looked up): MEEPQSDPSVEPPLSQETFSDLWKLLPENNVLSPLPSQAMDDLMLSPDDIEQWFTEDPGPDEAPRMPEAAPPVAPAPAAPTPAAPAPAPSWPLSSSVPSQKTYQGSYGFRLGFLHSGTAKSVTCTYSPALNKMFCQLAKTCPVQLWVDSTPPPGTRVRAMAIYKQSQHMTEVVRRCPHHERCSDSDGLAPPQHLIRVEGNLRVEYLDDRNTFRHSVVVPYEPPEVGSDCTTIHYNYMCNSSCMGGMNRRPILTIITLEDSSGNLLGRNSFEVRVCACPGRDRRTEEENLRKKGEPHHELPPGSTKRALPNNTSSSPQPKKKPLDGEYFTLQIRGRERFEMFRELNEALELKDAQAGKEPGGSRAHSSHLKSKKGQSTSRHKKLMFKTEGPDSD

Turning to `COC(=O)CC1(O)C(=O)Nc2ccccc21` (stereo not given), the activation in test [1] was -1.79%. For the same molecule, the Potency result in test [2] and in test [3] was “inactive” in each case.
Regarding `C=CC1(C)CC2=CCC3C(C)(C(=O)O)CCCC3(C)C2CC1OC(C)=O` (stereo not given), in test [1], the activation was -14.5%. Also, the Potency entry in test [2] and in test [3] was “inactive” in each case.
Turning to `CC(CC12CCCN1C(=O)C1CCCN1C2=O)OC(N)=O` (stereo not given), the activation in test [1] was -18.3%. Besides, the Potency result in test [2] and in test [3] was “inactive” throughout.
`CC1OC(OCC2OC(OC3CCC4(C)C(CCC5(C)C4CC=C4C6CC(C)(C)CCC6(C(=O)OC6OC(CO)C(O)C(O)C6O)CCC45C)C3(C)CO)C(O)C(O)C2O)C(O)C(O)C1O` (stereo not given): the activation in test [1] was -9.92%. For the same molecule, the Potency entry in test [2] and in test [3] was “inactive” in each case.
Take `N[C@H]1CN(c2c(F)cc3c(=O)c(C(=O)O)cn(C4C[C@@H]4F)c3c2Cl)CC12CC2` (stereo not given in full): the activation in test [1] is -26%. Further, the Potency result in test [2] and in test [3] was “inactive” each time.
Take `C/C=C/C=C/C=C/C(=O)O[C@@H]1C=C(CO)C(O)(C(=O)O)[C@@]2(C)CCCC(C)(C)[C@H]12` (stereo not given in full): the activation in test [1] is -9.92%. Besides, the Potency entry in test [2] and in test [3] was “inactive” throughout.
With `CO[C@H]1/C=C/C=C/C=C/C[C@H](OC(=O)[C@@H](C)NC(=O)C2CCCCC2)[C@H](C)[C@@H](O)/C(C)=C/CCc2cc(O)cc(c2)NC(=O)C1`, the Potency in test [1] was 2.81 µM (active). Moreover, the Potency entry in test [2] and in test [3] was “inactive” in each case.
On to `C/C=C(\C)C1C(C)=CC2CCC(OS(=O)(=O)O)C(C)C2C1/C=C/C=C/C(=O)O` (stereo not given), for which, in test [1], the activation is 0.893%. Besides, the Potency result in test [2] and in test [3] was “inactive” throughout.
For `COc1cc(/C=C/C(=O)O[C@H]2C[C@@H]3C(C(=O)O)=CO[C@@H](O[C@@H]4O[C@H](CO)[C@@H](O)[C@H](O)[C@H]4O)[C@@H]3[C@H]2C)ccc1O`, the activation in test [1] was -2.29%. Further, the Potency result in test [2] and in test [3] was “inactive” throughout.
Turning to `Cc1ccn(-c2cc(Cl)ccc2[C@@H](Oc2cc(-c3ccc(C[C@H](N)C(=O)O)cc3)nc(N)n2)C(F)(F)F)n1`, the activation in test [1] is -7%. Besides, the Potency result in test [2] and in test [3] was “inactive” in each case.
As to `COC1C2=C(COC2=O)C2(C)CCCC(C)(CO)C2C1OC(=O)c1ccccc1` (stereo not given), the activation in test [1] was -16%. For the same molecule, the Potency entry in test [2] and in test [3] was “inactive” throughout.
For the molecule `Cc1cc2c(c(=O)o1)C=C1CC[C@H]([C@H](C)Cn3cnc(=N)c4[nH]cnc43)C[C@@H]1O2`, in test [1], the activation is 14.3%. Moreover, the Potency result in test [2] and in test [3] was “inactive” throughout.
In the case of `COc1cc(/C=C/CO)ccc1O[C@@H]1O[C@H](CO)[C@@H](O)[C@H](O)[C@H]1O`, in test [1], the activation was -6.25%. Besides, the Potency result in test [2] and in test [3] was “inactive” throughout.
Turning to `O=C(NC[C@H]1CN(c2ccc(N3CCOCC3=O)cc2)C(=O)O1)c1ccc(Cl)s1`, the activation in test [1] is 5.25%. Besides, the Potency entry in test [2] and in test [3] was “inactive” each time.
Consider `O=C1CCC(c2ccccc2)(C2CCN(Cc3ccc(I)cc3)CC2)C(=O)N1` (stereo not given), for which the activation in test [1] is 4.33%. Besides, the Potency entry in test [2] and in test [3] was “inactive” throughout.
As to `C=C(CCO)C(=O)OCC1OCC(OC(=O)C(=C)CCO[C@@H]2O[C@H](CO)[C@@H](O)[C@H](O)[C@H]2O)C(O)C1O` (stereo not given in full), in test [1], the activation was -8.4%. The Potency entry in test [2] and in test [3] was “inactive” each time.
Consider `CC1CC[C@]2(C(=O)O)CC[C@]3(C(=O)O)C(=CCC4[C@@]5(C)CC[C@H](O[C@@H]6O[C@H](CO)[C@@H](O)[C@H](O)[C@H]6O)C(C)(C)C5CC[C@]43C)C2C1C` (stereo not given in full), for which the activation in test [1] was 0.893%. The Potency result in test [2] and in test [3] was “inactive” throughout.
Consider `CC1(C)CC[C@]2(C(=O)O)CC[C@]3(C)C(=CCC4[C@@]5(C)CC[C@H](O[C@@H]6O[C@H](C(=O)O)[C@@H](O)[C@H](O)[C@H]6O)C(C)(C)C5CC[C@]43C)C2C1` (stereo not given in full), for which the activation in test [1] is 11.5%. Moreover, the Potency entry in test [2] and in test [3] was “inactive” each time.
With `COC(=O)[C@H](OC(C)=O)[C@H]1C(C)(C)C(=O)[C@H]2CC3=C4CC(=O)O[C@@H](c5ccoc5)[C@]4(C)CCC3[C@@]1(C)C2=O` (stereo not given in full), the activation in test [1] is 2.68%. In addition, the Potency entry in test [2] and in test [3] was “inactive” in each case.
As to `CC1(C)CC[C@]2(C(=O)O)CC[C@]3(C)C(=CCC4[C@@]5(C)CC[C@H](O[C@@H]6O[C@H](CO)[C@@H](O)[C@H](O)[C@H]6O[C@@H]6O[C@H](CO)[C@@H](O)[C@H](O)[C@H]6O)[C@@](C)(CO)C5CC[C@]43C)[C@@H]2C1` (stereo not given in full), in test [1], the activation is 9.82%. Further, the Potency entry in test [2] and in test [3] was “inactive” each time.
As to `CCOC(=O)C1(CCOc2ccccc2)CCN(Cc2ccc(O)c(Cl)c2)CC1`, the activation in test [1] is 3.67%. In addition, the Potency entry in test [2] and in test [3] was “inactive” throughout.
For the molecule `C[C@]1(O)CC[C@@H]2C(C(=O)O)=CO[C@@H](O[C@@H]3O[C@H](COC(=O)c4ccc(O)cc4)[C@@H](O)[C@H](O)[C@H]3O)[C@@H]21`, the activation in test [1] is 0.893%. Besides, the Potency entry in test [2] and in test [3] was “inactive” throughout.
Turning to `CC(c1c[nH]c2ccccc12)C(O)C(=O)O` (stereo not given), the activation in test [1] is -11.5%. For the same molecule, the Potency entry in test [2] and in test [3] was “inactive” in each case.
On to `COc1cc(-c2ccc(O)cc2)c(OC)c(O)c1C1=CC(=O)OC1CC(=O)O` (stereo not given), for which, in test [1], the activation was 13.7%. In addition, the Potency result in test [2] and in test [3] was “inactive” in each case.
For the molecule `C=C1[C@H](OC(C)=O)[C@H]2[C@@H](OC(C)=O)[C@](C)(OC(C)=O)C[C@]2(OC(C)=O)C(=O)[C@H](C)/C=C/C(C)(C)C(=O)[C@H](OC(=O)C(C)C)[C@H]1OC(C)=O`, the activation in test [1] was 2.29%. Moreover, the Potency entry in test [2] and in test [3] was “inactive” each time.
